GLS inh – qHTS for Inhibitors of Glutaminase (GLS) | Glutaminase kidney isoform, mitochondrial (Homo sapiens), O94925 | Potency, µM (highest dose often 45.5 µM), without a hit: top-dose activity change, negative = inhibition, usual class: inhibitors | 0.21% of 410,000 active | AID 624170, 2012 | GLS enzymatic activity, qHTS titration; note: potency is the fitted concentration of half-maximal effect; % is set by controls: 0 for no effect and ±100 for the full control effect
Target sequence (O94925 whole entry, looked up, canonical isoform): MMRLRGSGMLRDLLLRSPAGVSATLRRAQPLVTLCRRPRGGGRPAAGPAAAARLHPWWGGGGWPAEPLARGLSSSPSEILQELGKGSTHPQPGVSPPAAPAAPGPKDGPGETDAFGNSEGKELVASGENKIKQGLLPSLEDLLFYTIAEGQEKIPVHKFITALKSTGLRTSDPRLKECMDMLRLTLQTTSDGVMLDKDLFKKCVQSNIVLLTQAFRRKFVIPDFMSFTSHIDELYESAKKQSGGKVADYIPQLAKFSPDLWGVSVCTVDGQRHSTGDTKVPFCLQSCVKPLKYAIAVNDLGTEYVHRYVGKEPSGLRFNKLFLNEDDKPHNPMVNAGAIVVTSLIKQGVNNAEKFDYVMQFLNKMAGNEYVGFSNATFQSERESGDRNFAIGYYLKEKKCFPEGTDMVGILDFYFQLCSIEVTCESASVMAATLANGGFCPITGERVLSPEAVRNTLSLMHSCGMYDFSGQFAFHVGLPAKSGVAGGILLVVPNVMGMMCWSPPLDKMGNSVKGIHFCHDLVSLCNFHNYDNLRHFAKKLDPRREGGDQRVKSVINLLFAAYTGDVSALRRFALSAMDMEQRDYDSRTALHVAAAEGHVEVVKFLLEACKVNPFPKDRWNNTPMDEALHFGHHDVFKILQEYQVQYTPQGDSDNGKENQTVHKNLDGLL
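hKGA in 45 mM KH2PO4 (pH 8.2), 0.02% Tween-20 with compound, then 1mM L-Glutamine (stock as added) plus glutamate oxidase/HRP/Amplex red coupling mix. Fluorescence read initially and after 30 min at RT; signal change reflects glutamate formation.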
hERG WT inh – qHTS for Inhibitors of KCHN2 3.1: Wildtype qHTS; AID 720551, 2013; 0.37% of 340,000 active; activity change, % at 1.84 µM; Voltage-gated inwardly rectifying potassium channel KCNH2 (Homo sapiens), Q12809; U2OS, BacMam KCNH2, thallium flux FluxOr; active compounds read low;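 active = maximum activity change below -70%; inconclusive = maximum activity change between -70% and -50%; inactive = maximum activity change above -50%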; note: % is set by controls: 0 for no effect and ±100 for the full control effect
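U2OS cells transduced with wild-type KCNH2 virus are loaded with FluxOr dye for 45 min, and thallium flux is measured in kinetic reads before and after stimulation buffer. Rate constants are normalized to DMSO controls.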
KCNH2 3.1 block – qHTS for Inhibitors of KCHN2 3.1: Mutant qHTS | U2OS KCNH2 3.1, thallium flux FluxOr; active compounds read low | 0.95% of 340,000 active | activity change, % (tested at about 1.8 µM);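 active = maximum activity change below -70%; inconclusive = maximum activity change from -70% to -50%; inactive = maximum activity change above -50%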;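 note: thallium influx rate constant from kinetic fluorescence after stimulation buffer; % is set by controls: 0 for no effect and ±100 for the full control effect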
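Thallium flux read-out: FluxOr dye with Red40 quencher in HBSS/HEPES, 45 min at RT. Rate constants from kinetic reads were normalized to positive and negative DMSO controls. Cells: U2OS virally expressing the 3.1 isoform.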
GLP-1R agonist – qHTS of GLP-1 Receptor Agonists; Potency, µM (titrated, usually from 45.6 µM), inactives show at the top dose activation, hits mostly activators; 0.007% of 380,000 active; HEK293 GLP-1R CRE-luciferase, luminescence, 4-6 h; cells express a hypersensitive GLP-1R form; Glucagon-like peptide 1 receptor (Homo sapiens), P43220; note: potency is the fitted concentration of half-maximal effect; % of control where 0% means no effect
GLP-1R inv ag – qHTS of GLP-1 Receptor Inverse Agonists (Inhibition Mode); Glucagon-like peptide 1 receptor (Homo sapiens), P43220; HEK293 GLP-1R CRE-luciferase, luminescence, 24 h; GLP-1R form is constitutively active; Potency, µM (top dose mostly 38.3 µM), without a hit: at the highest dose activity change, negative = inhibition, most hits filed as inhibitors; 1.6% of 410,000 active; AID 624417, 2012; note: potency is the fitted concentration of half-maximal effect; % is set by controls: 0 for no effect and ±100 for the full control effect; nearly all actives have a fitted effect of over 55% in size
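Readout was luciferase luminescence, measured 12 min after detection reagent at room temperature. Beforehand, GLP-1R reporter HEK293 cells had sat 12 h, then received compounds for 24 hr at 37 deg C.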
GLP1R cytotox – qHTS of GLP-1 Receptor Inverse Agonists: Cytotox Screen; Potency, µM (titrated, usually from 38.3 µM), for inactives: top-dose activity change, negative = inhibition, usual class: inhibitors; 0.13% of 410,000 active; HEK293 cAMP-luciferase reporter cells, luminescence, 24 h;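 note: loss of luciferase light is scored as toxicity; potency is the fitted concentration of half-maximal effect; % is set by controls: 0 for no effect and ±100 for the full control effect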
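A 23 nL compound transfer followed 12 hours of cell culture at 37 deg C; exposure then lasted 24 hr. Luciferase assay detection reagent was dispensed and plates read for luminescence after a 12 min room-temperature wait.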
Starred values were filed as active, the others as inactive; [ ] = dose if it differs, or a comment. Sampled rows, rich in hits. Any-hit rate of the full collection: about 2.8%. Unless noted, calls come from the whole dose curve; as a rule, active = well fitted curve in the direction sought with a large enough effect; inconclusive = small, poorly fitted or top-dose-only effect, or another doubt; inactive = no such curve, though single readings can be large; an effect the other way counts as inactive or inconclusive.

Results for COC(=O)C1=C(c2ccccc2OCc2ccccc2)C[C@@H]2CC[C@H]1N2C(=O)NCc1ccc(Br)cc1 ?
GLS inh: 3%; hERG WT inh: 0; KCNH2 3.1 block: -82*; GLP-1R agonist: -1%; GLP-1R inv ag: inconclusive; GLP1R cytotox: -30%

How did Cc1ccc(C)c(NC(=O)C(Sc2nc3ccc(C)cc3[nH]2)c2ccccc2)c1 (centres undefined) do in these assays?
GLS inh: -10%; hERG WT inh: -10; GLP-1R agonist: 1%; GLP-1R inv ag: 3.2µM*; GLP1R cytotox: inconclusive

Results for CCCCn1c(O)c(C=NC2CC3CCC2(C)C3(C)C)c(=O)[nH]c1=O (centres undefined) ?
GLS inh: 6%; hERG WT inh: 2; KCNH2 3.1 block: -8; GLP-1R agonist: 4%; GLP-1R inv ag: 5.6µM*; GLP1R cytotox: -17%

What do the screens show for `COc1cc(C[C@H](C)N)c(OC)cc1C`?
GLS inh: -20%[99.4 µM]; GLP-1R agonist: -5%[110 µM]

How did CC1(C)C/C(=N\NC(=S)Nc2ccccc2F)c2cc(O)ccc2O1 do in these assays?
GLS inh: -6%; hERG WT inh: 18; KCNH2 3.1 block: -10; GLP-1R agonist: 8%; GLP-1R inv ag: inconclusive; GLP1R cytotox: inconclusive

What do the screens show for `Cc1ccc(/C(CSc2nccn2-c2ncc(C(F)(F)F)cc2Cl)=N\O)cc1`?
GLS inh: -2%; hERG WT inh: -1; KCNH2 3.1 block: -7; GLP-1R agonist: 5%; GLP-1R inv ag: 3.5µM*; GLP1R cytotox: 4%

What do the screens show for `CCc1ccc(/C=C2\SC(=S)N(CCCC(=O)N(CCO)c3ccccc3)C2=O)cc1`?
GLS inh: 17%; hERG WT inh: -4; KCNH2 3.1 block: -4; GLP-1R agonist: -5%; GLP-1R inv ag: 10µM*; GLP1R cytotox: inconclusive

How did CCN(Cc1ccccc1)S(=O)(=O)c1ccc(C(=O)N(CCCN(C)C)c2nc3cc4c(cc3s2)OCCO4)cc1 do in these assays?
GLS inh: -6%; hERG WT inh: 0; KCNH2 3.1 block: 4; GLP-1R agonist: -11%; GLP-1R inv ag: 13µM*; GLP1R cytotox: inconclusive

Results for O=P(Oc1ccccc1)(Oc1ccccc1)C(Nc1ccccc1)c1ccccc1 (centres undefined) ?
GLS inh: 17%; hERG WT inh: 3; KCNH2 3.1 block: -70*; GLP-1R agonist: -14%; GLP-1R inv ag: inconclusive; GLP1R cytotox: 3%

Results for Cc1cccc(-n2c(/C=C/c3c(C)[nH]c4ccccc34)nc3ccccc3c2=O)c1 ?
GLS inh: -1%; GLP-1R inv ag: 18%; GLP1R cytotox: 1%

How did O=C(Nc1cccc(-c2csc(Nc3cccc(C(F)(F)F)c3)n2)c1)c1ccccc1 do in these assays?
GLS inh: 0%; hERG WT inh: -6; KCNH2 3.1 block: -8; GLP-1R agonist: -2%; GLP-1R inv ag: 2.8µM*; GLP1R cytotox: inconclusive

Results for c1ccc(CCc2ccc3n2Cc2cnnn2-c2ccccc2-3)cc1 ?
GLS inh: 0%; hERG WT inh: -3; KCNH2 3.1 block: -20; GLP-1R agonist: 1%; GLP-1R inv ag: 11µM*; GLP1R cytotox: -1%

What do the screens show for `Cc1ccccc1S(=O)(=O)N(C)C[C@@H]1OCc2ccccc2-c2c(n(C)c3ccccc23)C(=O)N([C@H](C)CO)C[C@@H]1C`?
GLS inh: -3%; hERG WT inh: -5; KCNH2 3.1 block: -10; GLP-1R agonist: -1%; GLP-1R inv ag: inconclusive; GLP1R cytotox: -12%

How did Cc1ccc2c(c1)CC1(CN2C)C(=O)NC(=O)N(c2ccccc2C)C1=O (centres undefined) do in these assays?
GLS inh: 8%; hERG WT inh: -9; KCNH2 3.1 block: 4; GLP-1R agonist: -10%; GLP-1R inv ag: -13%; GLP1R cytotox: 17%

How did CC(N)C(=O)c1ccccc1 (centres undefined) do in these assays?
GLS inh: -5%[99.4 µM]; GLP-1R agonist: 11%[110 µM]

Results for CN(C)C1(c2nnnn2-c2ccc(Cl)cc2)CCCCC1 ?
GLS inh: 1%; hERG WT inh: -2; KCNH2 3.1 block: -1; GLP-1R agonist: 9%; GLP-1R inv ag: inconclusive; GLP1R cytotox: 6%

How did C[n+]1c(-c2ccccc2)c2cc(N)ccc2c2ccc(N)cc21 do in these assays?
GLS inh: -8%; hERG WT inh: 2; KCNH2 3.1 block: -7; GLP-1R agonist: -3%; GLP-1R inv ag: 1.8µM*; GLP1R cytotox: inconclusive

Results for CCN(CC)CCNCC(=O)Nc1ccc(Cl)cc1C(=O)c1ccccc1 ?
GLS inh: 13%; hERG WT inh: -87*; KCNH2 3.1 block: -95*; GLP-1R agonist: -2%; GLP-1R inv ag: inconclusive; GLP1R cytotox: -4%

How did CC(C)=CCC/C(C)=C/CNC(=O)C[C@H]1C[C@H](C(=O)N2CCOCC2)[C@@]2(C)c3[nH]c4cc(-c5ccco5)ccc4c3CCN2C1=O do in these assays?
GLS inh: 10%; hERG WT inh: -9; KCNH2 3.1 block: -11; GLP-1R agonist: 0%; GLP-1R inv ag: inconclusive; GLP1R cytotox: inconclusive

How did CCCc1cc(-c2nc(N)ncc2-c2ccc3c(c2)OCCCO3)c(O)cc1OC do in these assays?
GLS inh: -3%; hERG WT inh: -7; KCNH2 3.1 block: -3; GLP-1R agonist: -30%; GLP-1R inv ag: 10µM*; GLP1R cytotox: inconclusive

How did C/C=C/c1ccc2c(c1)OCO2 do in these assays?
GLS inh: 6%; hERG WT inh: -10; KCNH2 3.1 block: 10; GLP-1R agonist: 4%; GLP-1R inv ag: 13%; GLP1R cytotox: 2%

How did O=C(NCCc1ccc(Cl)cc1)c1ccc2c(c1)N(Cc1ccc(F)cc1Cl)C(=O)CS2 do in these assays?
GLS inh: 13%; GLP-1R agonist: 0%; GLP-1R inv ag: inconclusive; GLP1R cytotox: inconclusive

How did Cc1ccc(C)c(CN2CCC(CNC(=O)Nc3ccc(Br)cc3F)CC2)c1 do in these assays?
GLS inh: -13%; hERG WT inh: -19; KCNH2 3.1 block: -71*; GLP-1R agonist: 10%; GLP-1R inv ag: 7.1µM*; GLP1R cytotox: inconclusive

What do the screens show for `Cc1ccccc1C(O)(Cc1ccccc1)C1CN2CCC1CC2` (centres undefined)?
GLS inh: 9%; hERG WT inh: -5; KCNH2 3.1 block: -40; GLP-1R agonist: -1%; GLP-1R inv ag: 0.79µM*; GLP1R cytotox: inconclusive

Results for COc1cccc(Cn2c(-c3cccs3)noc2=O)c1 ?
GLS inh: -1%; hERG WT inh: -7; KCNH2 3.1 block: 14; GLP-1R agonist: 16%; GLP-1R inv ag: 0%; GLP1R cytotox: inconclusive

What do the screens show for `Clc1ccc(-c2cn3nc4c(nc3n2)CCCC4)cc1`?
GLS inh: 13%; hERG WT inh: -5; KCNH2 3.1 block: 0; GLP-1R agonist: -19%; GLP-1R inv ag: 6.3µM*; GLP1R cytotox: inactive

Bioassay records deposited in PubChem by National Center for Advancing Translational Sciences (NCATS).
